Among the data in PubChem BioAssay (NCATS) are max response, outcome and Potency values, retold here.

The test system of experiment [1] is CRL-7250. Description: Cytotoxic Profiling of Annotated Libraries Using Quantitative High-Throughput Screening (AID 1296008). On max response: on the % scale 0 is the no-effect control and ±100 the full control effect. Particulars: Five cell lines viability, CellTiter-Glo ATP luminescence, 48-72 h; max response: stronger effect = lower value. The gist of the method: (§1)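 Cytotoxicity was measured as CellTiter-Glo ATP luminescence, read after 10 min at room temperature. Compound treatment of the cells lasted 48 or 72 hr at 37 degrees Celsius in a qHTS format.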

Experiment [2] has as its system HEK293. The description is as above. As to conditions: Five cell lines viability, CellTiter-Glo ATP luminescence, 48-72 h; max response: stronger effect = lower value. Put shortly: as §1
On the technique in general: In ATP-based viability assays light output follows the ATP content of the culture.

The subject of experiment [3] is HaCat. The description is as above. As to conditions: Five cell lines viability, CellTiter-Glo ATP luminescence, 48-72 h; max response: stronger effect = lower value. Put shortly:
as §1

In experiment [4] the test system is KB-3-1. The experiment is described as above. Particulars: Five cell lines viability, CellTiter-Glo ATP luminescence, 48-72 h; max response: stronger effect = lower value. Put shortly: as §1
Experiment [5] concerns NIH3T3. Described as above. As to conditions: Five cell lines viability, CellTiter-Glo ATP luminescence, 48-72 h; max response: stronger effect = lower value. The gist of the method: as §1
For experiment [6], the system named is HB3. Description: qHTS profiling for inhibitors of Plasmodium falciparum proliferation (AID 504749). As to conditions: P. falciparum in erythrocytes, SYBR Green DNA, 72 h; series mostly up to 28.7 µM. Put shortly:
(§2)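 In a 72 h erythrocytic culture (37 C, humidified, 5% CO2) at 2.5% hematocrit and 0.3% starting parasitemia, compounds were tested; SYBR Green I in detergent lysis buffer stained parasite DNA overnight.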
In general terms: In qHTS, concentration-response curves come from the screen itself.

The test system of experiment [7] is ICS. The experiment is described as above. Particulars: P. falciparum in erythrocytes, SYBR Green DNA, 72 h; series mostly up to 28.7 µM. The gist of the method: as §2
In experiment [8] the test system is JCK. The description is as above. As to conditions: P. falciparum in erythrocytes, SYBR Green DNA, 72 h; series mostly up to 28.7 µM. The gist of the method:
as §2

The subject of experiment [9] is N140. Described as above. Particulars: P. falciparum in erythrocytes, SYBR Green DNA, 72 h; series mostly up to 28.7 µM. Put shortly: as §2
The subject of experiment [10] is P93_24. The description is as above. As to conditions: P. falciparum in erythrocytes, SYBR Green DNA, 72 h; series mostly up to 28.7 µM. The gist of the method: as §2
Experiment [11] deals with P94_40. Described as above. As to conditions: P. falciparum in erythrocytes, SYBR Green DNA, 72 h; series mostly up to 28.7 µM. The gist of the method: as §2
The test system of experiment [12] is PAD. The description is as above. Particulars: P. falciparum in erythrocytes, SYBR Green DNA, 72 h; series mostly up to 28.7 µM. Put shortly: as §2
In experiment [13] the test system is PC15. The experiment is described as above. Particulars: P. falciparum in erythrocytes, SYBR Green DNA, 72 h; series mostly up to 28.7 µM. The gist of the method:
as §2

Experiment [14] deals with PC26. The experiment is described as above. As to conditions: P. falciparum in erythrocytes, SYBR Green DNA, 72 h; series mostly up to 28.7 µM. The gist of the method:
as §2

The test system of experiment [15] is PC49. The experiment is described as above. Particulars: P. falciparum in erythrocytes, SYBR Green DNA, 72 h; series mostly up to 28.7 µM. Put shortly: as §2
In experiment [16] the test system is SC27B. The experiment is described as above. Particulars: P. falciparum in erythrocytes, SYBR Green DNA, 72 h; series mostly up to 28.7 µM. The gist of the method:
as §2

Experiment [17] relates to TAB109. The experiment is described as above. As to conditions: P. falciparum in erythrocytes, SYBR Green DNA, 72 h; series mostly up to 28.7 µM. The gist of the method:
as §2

In experiment [18] the test system is TAB113. The experiment is described as above. Particulars: P. falciparum in erythrocytes, SYBR Green DNA, 72 h; series mostly up to 28.7 µM. Put shortly: as §2
Experiment [19] concerns TAB165. The experiment is described as above. As to conditions: P. falciparum in erythrocytes, SYBR Green DNA, 72 h; series mostly up to 28.7 µM. The gist of the method: as §2
Experiment [20] concerns W2. The description is as above. As to conditions: P. falciparum in erythrocytes, SYBR Green DNA, 72 h; series mostly up to 28.7 µM. The gist of the method: as §2

Molecules are shown by their SMILES. “And” between values parts separate entries of the source, which are not always exact repeats. Equal entries are not always repeated. Records with an inconclusive call do not appear. Values without a mark were called inactive. The source made the active and inactive calls. The call rests on the fitted dose curve; in most records, active means well fitted inhibition curve with a large enough effect; inconclusive means small, poorly fitted or top-dose-only effect; inactive means flat fitted curve, though single readings scatter.
Further: nearly all actives have a fitted effect of over 60% in size.
Potency means the concentration at half of the fitted maximal effect.

For the compound `CCC1(C)CC(=O)NC1=O` (stereo not given), the max response is 0.182% in [1]; -13.5% in experiment [3]; 7.96% and 9.28% in [4]. For the same compound, the compound was called inactive in experiment [2], in experiment [3] and in experiment [5].

With `CCN1CCCC1CNC(=O)c1cc(S(=O)(=O)CC)c(N)cc1OC` (stereo not given), the outcome in experiment [1], in [3] and in [5] was inactive. Also, the max response in experiment [2] is -9.52% and 2.43%; in experiment [3], -3.32%; in experiment [4], 8.59%; in experiment [5] it was 4.99%.

With `COC(=O)Nc1nc2ccc(C(=O)c3cccs3)cc2[nH]1`, the Potency entry in experiment [6], in experiment [7], in [8], in experiment [9], in experiment [10] and in [11] was “inactive” each time. Also, the Potency result in [12], in experiment [13], in [14], in experiment [15], in experiment [16] and in experiment [17] was “inactive” throughout. The Potency result in [18] and in experiment [19] was “inactive” each time. Further, the Potency in experiment [1] is 46.9 nM (active) and 188 nM (active); in [2], 0.0944 µM (active); in experiment [4], 16.6 nM (active) and 231 nM (active); in experiment [5] it was 0.168 µM (active). Besides, the max response in experiment [3] is 3.37% and -11.6%.

`Nc1ccn([C@H]2CC[C@@H](CO)O2)c(=O)n1`: the max response in [1] is -6.37% and 1.28%; in experiment [3], -8.68%; in experiment [4] it was -19.7%; in experiment [5] it was -7.7% and 2.02%. Besides, the outcome in experiment [2], in experiment [3] and in [4] was inactive.

For the compound `Fc1ccc([C@@H]2CCNC[C@H]2COc2ccc3c(c2)OCO3)cc1`, the max response in experiment [1] is -5.94%; in [2], -24.9%; in experiment [4] it was -16.5% and -9.57%; in experiment [5], -13.3%. The compound was called inactive in [3].

On to `COc1cc2nc(N(C)CCCNC(=O)C3CCCO3)nc(N)c2cc1OC` (stereo not given), for which the max response is -3.88% in [1]; 0.95% in experiment [2]; -0.905% and -4.65% in experiment [3]; 9.19% and 1.98% in experiment [4]. Besides, the result in [5] was inactive.

`CC(C)Cc1ccc(C(C)C(=O)O)cc1` (stereo not given): the Potency result in experiment [6], in experiment [7], in [8], in [9], in [10] and in [11] was “inactive” throughout. Moreover, the Potency result in experiment [12], in experiment [13], in experiment [14], in experiment [15], in [16] and in experiment [17] was “inactive” throughout. Besides, the Potency result in experiment [18], in experiment [19] and in experiment [20] was “inactive” each time. In addition, the max response in experiment [1] is -13.3% and 3.74%; in [2], 1.58% and -3.42%; in experiment [3], -14.1%; in experiment [4], 1.49% and -2.93%; in [5], 2.78%. In addition, the compound was classed as inactive in [3] and in experiment [5].

As for `CC12CC3CC(C)(C1)CC(N)(C3)C2`, the Potency entry in experiment [6], in experiment [7], in experiment [8], in [9], in [11] and in experiment [12] was “inactive” throughout. Further, the Potency entry in experiment [13], in experiment [14], in [16], in [17], in experiment [18] and in experiment [19] was “inactive” each time. Also, the Potency in [10] is 10 µM (active). The result in [1] was inactive. Besides, the max response in experiment [2] is -1.65% and -16.7%; in experiment [3], 0.352% and -2.07%; in experiment [4], 0.442%; in experiment [5], 1.33% and -0.312%.

As to `CS(=O)(=O)Nc1ccc([N+](=O)[O-])cc1Oc1ccccc1`, the Potency result in [6], in experiment [7], in experiment [8], in experiment [9], in experiment [10] and in experiment [11] was “inactive” in each case. In addition, the Potency entry in experiment [12], in experiment [13], in experiment [14], in [15], in experiment [16] and in [17] was “inactive” each time. Also, the Potency entry in experiment [18], in experiment [19] and in [20] was “inactive” throughout. In addition, the max response in experiment [1] was -4.36% and 1.83%; in experiment [2], -3.19%; in experiment [3] it was 1.46%; in experiment [4], 0.301% and -0.592%; in [5] it was 4.35% and -5.34%.

In the case of `COc1nc(C)nc(Cl)c1NC1=NCCN1`, the Potency result in experiment [6], in experiment [7], in experiment [8], in experiment [9], in [11] and in [12] was “inactive” throughout. For the same compound, the Potency entry in experiment [13], in [14], in experiment [15], in experiment [16], in experiment [17] and in experiment [18] was “inactive” in each case. Besides, the Potency result in [19] and in experiment [20] was “inactive” throughout. For the same compound, the max response in experiment [1] was -8.35%; in experiment [2] it was -5.08% and -4.05%; in [4] it was 11.6% and 7.19%; in [5], -2.5% and 2.31%. In addition, the outcome in [3] was inactive.

For `CN(C)C(=N)N=C(N)N`, the Potency result in experiment [6], in [7], in experiment [8], in [9], in experiment [10] and in [11] was “inactive” throughout. Moreover, the Potency result in experiment [12], in [13], in experiment [15], in experiment [16], in experiment [17] and in experiment [18] was “inactive” each time. For the same compound, the Potency entry in experiment [19] and in experiment [20] was “inactive” each time. Moreover, the result in experiment [1], in experiment [2] and in experiment [3] was inactive. Also, the max response in experiment [2] was 2.32%; in experiment [4], -1.82% and 7.62%; in [5] it was -1.85% and 1.26%.

In the case of `Cc1ccccc1N1C(=O)c2cc(S(N)(=O)=O)c(Cl)cc2NC1C` (stereo not given), the max response in [1] was -4.5%; in experiment [3], 0.851%; in experiment [4] it was 2.47% and -15% and -2.37%; in experiment [5] it was 4.24%. Moreover, the call in experiment [2], in experiment [3] and in [5] was inactive.

Turning to `Cc1cc(C(C)(C)C)cc(C)c1CC1=NCCN1`, the Potency result in experiment [6], in [7], in experiment [8], in experiment [9], in experiment [11] and in [12] was “inactive” each time. Moreover, the Potency result in experiment [13], in experiment [14], in [15], in experiment [16], in experiment [17] and in [18] was “inactive” in each case. For the same compound, the Potency result in experiment [19] was “inactive”. The Potency in experiment [20] was 4.05 µM (active). Also, the max response is -1.37% and -2.32% in experiment [1]; -19.6% and -11.6% in [2]; 3.71% and 6.55% in experiment [4]; -2.36% in experiment [5]. Besides, the outcome in experiment [3] was “inactive; activator”. Besides, the call in [5] was inactive.
